# Experimental data published in PubChem BioAssay (NCATS).
# Records with an inconclusive call do not appear. Active and inactive are the calls of the source. Calls follow the shape of the dose curve; as a rule, active = well fitted inhibition curve with a large enough effect; inconclusive = small, poorly fitted or top-dose-only effect; inactive = no such curve, though single readings can be large or run the other way.
# Biological target: Protein phosphatase 1D (Homo sapiens) (UniProt O15297)
# Assay: RapidFire Mass Spectrometry qHTS Assay for Modulators of WT P53-Induced Phosphatase 1 (WIP1) (AID 1347424)
# Conditions: WIP1 dephosphorylation of phosphopeptide, RapidFire MS; series mostly up to 63 µM; activity change, negative = inhibition: at the top concentration
# Text: Assay Provider (PI): Nathan Coussens Ph. D.
# National Center for Advancing Translational Sciences (NCATS), Rockville, MD
# National Institute of Health (NIH), Bethesda, Maryland
# WT P53-Induced Phosphatase 1 (WIP1) is a member of the magnesium-dependent serine/threonine protein phosphatase (PPM) family and is induced by P53 in response to DNA damage. In several human cancers, the WIP1 protein is overexpressed, which is generally associated with a worse prognosis. Although WIP1 is an attractive therapeutic target, no potent, selective, and bioactive small-molecule modulator with favorable pharmacokinetics has been reported. Phosphatase enzymes are among the most challenging targets for small molecules because of the difficulty of achieving both modulator selectivity and bioavailability. Another major obstacle has been the availability of robust and physiologically relevant phosphatase assays that are suitable for high-throughput screening.
# Here, we describe two orthogonal biochemical WIP1 activity assays that utilize phosphopeptides from native WIP1 substrates. We optimized a RapidFire MS assay to quantify the enzymatically dephosphorylated peptide reaction product in a 384-well format. Additionally, a redshifted Rhodamine-PBP fluorescence assay was optimized in a 1,536-well format to enable real-time WIP1 activity measurements through the detection of the orthogonal reaction product, Pi. We validated these two optimized assays by quantitative high-throughput screening against the National Center for Advancing Translational Sciences (NCATS) Pharmaceutical Collection and used secondary assays to confirm and evaluate inhibitors identified in the primary screen.
# SEQUENCE No. (e.g., 1, 2, 3, etc.); […] (e.g., Cells, Incubation, Reagent, etc.); VALUE; DESCRIPTION
# 1; Reagent; 50 uL; dispensed assay buffer: 0.1% formic acid in water (10 uL : 40 uL) solution in column 1
# 3; Library Compounds; 63 nL; library compounds in DMSO, columns 3-24
# 4; Control Compounds; 63 nL; DMSO in wells I-P, columns 1-2, GSK830371 (10 uM, final) in wells A-H, column 2
# 5; Time; 1 hr; incubation
# 6; Substrate; 2 uL; VEPPL-pS-QETFS (10 uM) in assay buffer, column 2-24
# 7; Time; 5 min; incubation
# 8; Reagent; 2 uL; 0.5% formic acid in water, columns 2-24
# 9; Reagent; 38 uL; VEPPL-S-QETF*S in 0.1% formic acid, columns 2-24
# 10; Detection; mass spec; RapidFire mass spectrometry
# NOTES (numbers refer to sequence above)
# 1, 2, 6; dispensed reagent in White Nunc 384-well PP microplates (264573); assay buffer: 50 mM Tris-HCl pH 7.5, 30 mM MgCl2, 1 mM TCEP, 0.1 mM EGTA, 75 ug/mL BSA.
# 2, 6, 8, 9; Dispensed with BioRaptr (Beckman Coulter)
# 2, 6, 9; Final concentrations: 10 nM WIP1; 2 uM VEPPL-pS-QETFS; 1 uM VEFFL-S-QETF*S
# 3 & 4; Kalypsys Pintool transfer (Wako USA), Tip wash sequence: water, DMSO, methanol, 20 sec vacuum dry.
# 5 & 7; incubation at room temperature
# 10; RapidFire mass spectrometry read using the Agilent RapidFire 360 (Clausse, 2019)
# Clausse V, et al. Physiologically relevant orthogonal assay for the discovery of small-molecule modulators of WIP1 […] in high-throughput screens. J Biol Chem. 2019, 294(46): 17654-17668. doi:10.1074/jbc.RA119.010201
# Sequence of Protein phosphatase 1D (Homo sapiens) (O15297 whole entry, looked up): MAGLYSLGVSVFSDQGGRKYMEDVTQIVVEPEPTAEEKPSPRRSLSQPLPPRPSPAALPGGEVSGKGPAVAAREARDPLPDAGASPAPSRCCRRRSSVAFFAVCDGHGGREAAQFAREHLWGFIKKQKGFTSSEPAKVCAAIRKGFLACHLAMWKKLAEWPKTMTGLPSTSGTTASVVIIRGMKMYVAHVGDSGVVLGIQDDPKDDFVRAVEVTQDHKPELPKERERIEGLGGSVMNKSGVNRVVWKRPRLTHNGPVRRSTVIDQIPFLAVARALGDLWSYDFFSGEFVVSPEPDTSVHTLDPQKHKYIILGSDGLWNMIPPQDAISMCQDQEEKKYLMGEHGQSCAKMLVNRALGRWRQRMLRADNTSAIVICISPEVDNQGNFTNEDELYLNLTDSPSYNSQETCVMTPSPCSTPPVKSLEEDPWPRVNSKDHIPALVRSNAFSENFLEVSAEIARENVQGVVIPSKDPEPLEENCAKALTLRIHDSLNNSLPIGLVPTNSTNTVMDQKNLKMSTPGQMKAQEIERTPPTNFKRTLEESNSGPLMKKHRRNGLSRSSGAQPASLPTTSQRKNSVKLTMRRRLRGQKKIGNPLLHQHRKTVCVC
row,Structure (SMILES),"activity change, negative = inhibition"
1,Cc1ncc([N+](=O)[O-])n1CCO,-4.41% (inactive)
2,NC(=O)N1c2ccccc2CC(=O)c2ccccc21,-29.5% (inactive)
3,O=S(=O)(O)CCS,-10.4% (inactive)
4,COc1cnc(NS(=O)(=O)c2ccc(N)cc2)nc1,-2.39% (inactive)
5,COc1ccc2cc3[n+](cc2c1OC)CCc1cc2c(cc1-3)OCO2,0.686% (inactive)
6,C[C@@H](CN1CC(=O)NC(=O)C1)N1CC(=O)NC(=O)C1,-10.1% (inactive)
7,CC1=CC(=O)c2ccccc2C1=O,-13.6% (inactive)
8,O=P(O)(O)C(O)(Cc1cccnc1)P(=O)(O)O,-1.6% (inactive)
9,COc1ccccc1OCC(O)COC(N)=O (stereo not given),2.35% (inactive)
10,NC(=O)c1cccnc1,-0.831% (inactive)
11,O=C(O)c1cccnc1,-6.08% (inactive)
12,CC(C(=O)O)c1ccc2c(c1)CC(=O)c1ccccc1S2 (stereo not given),-21.6% (inactive)
13,Oc1c(Cl)cc(Cl)c2cccnc12,-7.56% (inactive)
14,CNC(=O)c1cc(Oc2ccc(NC(=O)Nc3ccc(Cl)c(C(F)(F)F)c3)cc2)ccn1,-19% (inactive)
15,OC(Cn1cncn1)(Cn1cncn1)c1ccc(F)cc1F,-7.24% (inactive)
16,COc1nc(N)nc2c1ncn2[C@@H]1O[C@H](CO)[C@@H](O)[C@@H]1O,-12.5% (inactive)
17,COc1ccc2c(c1)c(CC(=O)OCC(=O)O)c(C)n2C(=O)c1ccc(Cl)cc1,-7.3% (inactive)
18,CC[C@H](NC(C)C)[C@H](O)c1ccc(O)c2[nH]c(=O)ccc12,2.46% (inactive)
19,CN1CCN(c2c(F)cc3c(=O)c(C(=O)O)cn4c3c2OCN4C)CC1,1.41% [at 26.6 µM] (inactive)
20,Cn1c(=O)c2c(ncn2CC(O)CO)n(C)c1=O (stereo not given),-2.69% (inactive)

row,Structure (SMILES),"activity change, negative = inhibition"
1,CCc1cc(C(N)=S)ccn1,0.539% (inactive)
2,CC(C)(C#N)c1cc(Cn2cncn2)cc(C(C)(C)C#N)c1,-6.3% (inactive)
3,Clc1ccccc1CN1CCc2sccc2C1,14.5% (inactive)
4,CC1=NN(c2ccccc2)C(=O)C1,-10.9% (inactive)
5,CC(C)C[C@H](NC(=O)[C@H](CCc1ccccc1)NC(=O)CN1CCOCC1)C(=O)N[C@@H](Cc1ccccc1)C(=O)N[C@@H](CC(C)C)C(=O)[C@@]1(C)CO1,66.4% (inactive)
6,CCn1cc(C(=O)O)c(=O)c2cc(F)c(N3CCNCC3)cc21,-3.67% (inactive)
7,CC(C)Cn1cnc2c(N)nc3ccccc3c21,-0.593% [at 26.6 µM] (inactive)
8,Cc1cc(NS(=O)(=O)c2ccc(N)cc2)no1,-4.55% (inactive)
9,CN(C)CCc1c[nH]c2ccc(CS(=O)(=O)N3CCCC3)cc12,-3.18% (inactive)
10,COc1ncnc(NS(=O)(=O)c2ccc(N)cc2)c1OC,-5.11% (inactive)
11,NS(=O)(=O)c1cc2c(cc1Cl)NC(C(Cl)Cl)NS2(=O)=O (stereo not given),-2.58% (inactive)
12,CC(C)(C)NC(=O)[C@H]1CC[C@H]2[C@@H]3CC[C@H]4NC(=O)C=C[C@]4(C)[C@H]3CC[C@]12C,0.831% (inactive)
13,CCOC(=O)[C@H](CCc1ccccc1)N[C@H]1CCc2ccccc2N(CC(=O)O)C1=O,18.1% (inactive)
14,CC[C@H](C)C(=O)O[C@H]1C[C@@H](C)C=C2C=C[C@H](C)[C@H](CC[C@@H]3C[C@@H](O)CC(=O)O3)[C@H]21,46.3% (inactive)
15,Cc1cccc(N(C)C(=S)Oc2ccc3ccccc3c2)c1,-3.74% (inactive)
16,Cc1nnc(NS(=O)(=O)c2ccc(N)cc2)s1,-2.49% (inactive)
17,CC(C)(Sc1cc(C(C)(C)C)c(O)c(C(C)(C)C)c1)Sc1cc(C(C)(C)C)c(O)c(C(C)(C)C)c1,6.02% (inactive)
18,CCOC(=O)c1ccc(OC(=O)CCCCCN=C(N)N)cc1,20.4% (inactive)
19,CN(C)c1ccc(C(=C2C=CC(=[N+](C)C)C=C2)c2ccc(N(C)C)cc2)cc1,46.9% (inactive)
20,CN(Cc1cc(Br)cc(Br)c1N)C1CCCCC1,7.04% (inactive)
